Test results as given in ChEMBL document CHEMBL3988442, “University of Dundee, Small-Polar-MMV Screening Library” (2021).

The compounds below were run against AMP-activated protein kinase, AMPK (Homo sapiens) (UniProt P54646+O43741+P54619+Q9UGJ0+Q9Y478+Q13131+Q9UGI9) (assay: AMP-dependent Kinase enzyme assay. An in vitro enzyme assay that detects ADP turnover that is directly proportional to AMPK activity. This uses naive AMPK that is activated during the assay with MK-8722). Conditions: 30 µM.
Assay type: functional
Set-up: scale not given: direction of the effect not stated beside the values

SMILES | Percent Effect [%]
CCCN1CCC(N(C)C(=O)c2cc(C)nc3cc(F)ccc23)CC1 | -6.76
OC1CCCN(Cc2cn(CC3CCN(C4CCSCC4)CC3)nn2)C1 (stereo not given) | 8.15
Cc1ccc(Br)cc1C(=O)Nc1cc(C(N)=O)n(C)c1 | 0.519
Cc1nc2c(c(N[C@H](C(N)=O)C(C)C)n1)Cc1ccccc1OC2 | -25.7
CN(Cc1noc(C2CC2)n1)C1CCN(CCn2cccn2)C1 (stereo not given) | 5.76
Cc1noc(C)c1C(=O)N(C)C(C)c1ccc(S(C)(=O)=O)cc1 (stereo not given) | -2.19
Cc1ncn(CCNC(=O)Nc2ccc(F)c(Cl)c2)c(=O)c1C | 2.03
COc1ccc(C(=O)N2C[C@@H](O)[C@H](NCc3cnc(C)cn3)C2)cc1 | -12.3
O=C(O)c1cn(CC2CCCN(c3nc4ccccc4s3)C2)nn1 (stereo not given) | -1.06
Cc1cc(CN(C)C(=O)CC(C)C)no1 | 0.491
Cc1cc(Cl)c(C)c(S(=O)(=O)N2CCN(Cc3ccccn3)CC2)c1Cl | 1.09
O=C(NC1CCOCC1)c1cccc(C2CCCNC2)c1 (stereo not given) | 2.1
FC(F)(F)Oc1cccc(CNCc2ccc(-n3cncn3)nc2)c1 | 12.8
Cc1ccc2ncccc2c1CN1CC[C@H](N(C)C)[C@H](CCC(=O)O)C1 | -2.6
CCn1nc(C)cc1C(=O)N1C[C@@H](CN(C)C)[C@@H](CO)C1 | 0.455
Cc1cc(N2CCN(Cc3ccsc3)C(CCO)C2)nc(N)n1 (stereo not given) | 0.121
Cc1n[nH]c(C)c1CCC(=O)N1CCc2c(nc[nH]c2=O)C1 | -0.287
N[C@H]1CN(C(=O)c2ccc3[nH]c(=O)c(=O)[nH]c3c2)C[C@@H]1c1ccccc1 | 3.24
COC(=O)c1ccc(CN(C(C)C)C(C)C)o1 | 3.89
COc1ncc(NCc2cccc(C#N)c2)cc1C(N)=O | 8.6

SMILES | Percent Effect [%]
CNC(=O)c1ccnc(N2CCCC(COc3cccc(C)c3)C2)c1 (stereo not given) | 29.8
COC(CNC(=O)c1ccc[nH]1)c1cccc(Cl)c1 (stereo not given) | 1.53
CCCn1nnnc1COC(=O)C1COc2ccccc2O1 (stereo not given) | 3
CCSc1cc(C(=O)NC(C)c2cccc(N3CCOC3=O)c2)ccn1 (stereo not given) | 7.17
CSc1nsc(NC(=O)N(C)Cc2ccc3c(c2)OCO3)n1 | 0.417
COc1cc2c(cc1CNCc1cccnc1-n1cccn1)OC(C)C2 (stereo not given) | 5.16
COc1cc(C)c(S(=O)(=O)CC(=O)N(C)C(C)C)cc1OC | 5.04
Cc1cc(N2Cc3cnn(CCO)c3C2)nc(-c2ccccc2)n1 | 4.37
Cc1cc(CNS(=O)(=O)CCCC#N)ccc1N(C)C | -7.86
O=C(c1nnn(-c2ccc(F)cc2)n1)N(CCO)Cc1ccccc1 | 3.9
CCC(C)NC(=O)c1sccc1-n1cnnn1 (stereo not given) | 9.35
Cc1nc(COC(=O)c2cccc3c2OCCO3)cs1 | 3.39
CCCn1cc(-c2cc(C(=O)N(C)C)c3ccc(C)cc3n2)cn1 | 11.6
COCC[C@]1(O)CCN(Cc2ccccn2)C[C@H]1C | 5.38
O=C(N1CC(c2cccnc2)C1)C1(c2ccc(F)cc2)CCOCC1 | 0.43
COC(=O)C1CN(Cc2ccn(-c3ccc(F)cc3)n2)C[C@@H](C)O1 (stereo not given in full) | -6.96
Cc1cc(C2CCCN(CC(=O)N3CCCc4ccccc43)C2)n[nH]1 (stereo not given) | -5.06
CN(C)Cc1cnn(-c2ccccc2C(=O)NCCC2CCCN2C)c1 (stereo not given) | 5.44
Cc1nnc(NC(=O)c2c3c(nn2C2CCS(=O)(=O)C2)CCC3)s1 (stereo not given) | -6.11
Fc1cccc(-c2n[nH]cc2-c2nc(CN3CCOCC3)no2)c1 | 5.95
